Bioassay records: PubChem, National Center for Advancing Translational Sciences (NCATS)
PLK1 PBD block: inhibitors of human PLK1 polo-box domain binding | P53350 | Plk1 PBD binding of FITC phosphopeptide, fluorescence polarization | Potency, µM, inactives show max response, negative = inhibition, hits mostly inhibitors | actives 2.8% (n = 360,000) | AID 720504; further: series mostly up to about 57 µM; on the % scale 0 is the no-effect control and ±100 the full control effect; nearly all actives have a fitted effect of over 65% in size
HP1b binding inh: inhibitors of HP1-beta chromodomain binding to methylated histone tails. AID 540317. AlphaScreen HP1-beta / biotin-H3K9me3 peptide binding. actives 0.56% (n = 390,000). Potency, µM (doses to about 114 µM), inactives show at the top dose activity change, negative = inhibition, hits mostly inhibitors. P83916; further: nearly all actives have a fitted effect of over 70% in size
Target sequence (P83916 whole entry, looked up): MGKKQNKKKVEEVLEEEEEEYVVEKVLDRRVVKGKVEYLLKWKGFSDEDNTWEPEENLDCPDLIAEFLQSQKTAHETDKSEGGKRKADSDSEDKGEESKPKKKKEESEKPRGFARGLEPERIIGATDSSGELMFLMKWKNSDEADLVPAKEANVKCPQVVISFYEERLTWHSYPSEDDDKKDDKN
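HP1-beta protein (50 nM final) preincubated 30 min at room temperature with biotinylated H3(1-18)K9me3 peptide (50 nM) in PBS pH 7.4, 0.01% Tween-20, then compound added for 30 min. AlphaScreen streptavidin donor/nickel chelate acceptor beads (10 ug/mL final), 30 min dark, luminescence read.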
Sfp inh: blocks B. subtilis Sfp PPTase activity. Potency, µM, for the others: largest response in the series, negative = inhibition, actives largely listed as inhibitors. Biochemical Sfp PPTase activity, qHTS. Q9F4F7. actives 3.5% (n = 310,000). AID 1490;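 further: the enzyme is Sfp with the accession as filed and its product quenches rhodamine fluorescence; 0% = enzyme reaction without inhibitor and -100% = no enzyme wells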
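Step 1, compound plus 15 nM Sfp-PPTase, 15 min, room temperature. Step 2, add rhodamine-CoA (5 uM) and BHQ-2-YbbR (12.5 uM). Step 3, read 525/598 nm fluorescence at 0 and 30 min.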
G9a block: inhibitors of human histone lysine methyltransferase G9a. Potency, µM (top dose mostly 102 µM), inactives show at the highest dose activity, negative = inhibition, hits mostly inhibitors. Q96KQ7. actives 8.8% (n = 350,000). G9a H3K9 monomethylation, AlphaScreen, 2 h; further: on the % scale 0 is the no-effect control and ±100 the full control effect; nearly all actives have a fitted effect of over 75% in size
Target sequence (Q96KQ7 913-1193 limits assumed): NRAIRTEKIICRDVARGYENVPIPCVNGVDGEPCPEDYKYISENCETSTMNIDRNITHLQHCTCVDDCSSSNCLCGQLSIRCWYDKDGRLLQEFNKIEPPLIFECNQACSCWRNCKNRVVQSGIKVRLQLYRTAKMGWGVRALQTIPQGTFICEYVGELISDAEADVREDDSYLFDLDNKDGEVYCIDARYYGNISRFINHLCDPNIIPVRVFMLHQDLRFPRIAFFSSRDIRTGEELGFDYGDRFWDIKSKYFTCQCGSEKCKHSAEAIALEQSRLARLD
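Methyltransferase reactions run at room temperature for 2 h (20 nM enzyme, 500 nM biotin-H3K9 peptide, 20 uM SAM) after a 15 min compound preincubation; product detected by AlphaScreen beads and anti-H3K9me1 antibody.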
BAZ2B inh: blocks human BAZ2B; Q9UIF8; AlphaScreen BAZ2B-H3K14Ac peptide displacement; Potency, µM (top dose mostly 114 µM), without a hit: at the top dose activity change, negative = inhibition, actives largely listed as inhibitors; actives 4.4% (n = 360,000); AID 504333; further: on the % scale 0 is the no-effect control and ±100 the full control effect; nearly all actives have a fitted effect of over 60% in size
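Protein-peptide AlphaScreen: BAZ2B 50 nM, b-H3K14Ac 50 nM, 1x PBS pH 7.4 + 0.01% Tween-20. Preincubation 30 min RT; cpd 30 min RT (top 110 uM); beads 20 min RT, light-protected.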
JMJD2A Tudor: JMJD2A Tudor domain (human) inhibition; O75164; AlphaScreen JMJD2A-Tudor / H3K4me3 peptide binding; Potency, µM (series often up to 114 µM), for the others: at the top dose activity change, negative = inhibition, actives largely listed as inhibitors; actives 4.4% (n = 390,000); further: on the % scale 0 is the no-effect control and ±100 the full control effect; nearly all actives have a fitted effect of over 50% in size
* = called active by the depositor; ? = inconclusive; . = not tested or not shown; ! = repeats disagree; [ ] = dose if it differs, or a comment. Most compounds without a hit are left out; they make up all but 12% or so of the library. The call rests on the fitted dose curve; in most records, active means well fitted curve in the direction sought with a large enough effect; inconclusive means small, poorly fitted or top-dose-only effect, or another doubt; inactive means no such curve, though single readings can be large; an effect the other way counts as inactive or inconclusive. Potency means the concentration at half of the fitted maximal effect.

SMILES | PLK1 PBD block | HP1b binding inh | Sfp inh | G9a block | BAZ2B inh | JMJD2A Tudor
N#Cc1ccc(CN2CCN(C(=O)c3ccc(S(=O)(=O)NCc4ccco4)cc3)CC2)cc1 | -20.1% | 35.3% | . | ? | -0.3% | -4.7%
CCN(CC)C(=O)C1CCN(Cc2ccc(OCc3ccccc3)c(OC)c2)CC1 | -1.8% | ? | -6.2% | 50.1µM* | 56.2µM* | 11.2µM*
Cc1cccc(-c2nsc(SCC(=O)NCC3CCCO3)n2)c1 (stereo not given) | 8.44µM* | -9.5% | ? | 17.8µM* | -15.1% | -2.3%
CN(Cc1ccccc1)C(=O)c1ccc(NC(=O)Cc2cccc(NC(=O)C3CCCN(C(=O)C4CCC4)C3)c2)cc1 (stereo not given) | -13.0% | 44.3% | . | -9.5%[2.33 µM] | 5.8% | -24.3%
COc1ccc(CC(=O)NCCc2ccc3c(c2)OCO3)cc1OC | -0.4% | . | . | . | . | .
COC(=O)c1ccccc1NC1=C/C(=N\S(=O)(=O)c2cccs2)c2ccccc2C1=O | 18.9µM* | 7.08µM* | 18.0% | 1.78µM* | 1.41µM* | 3.98µM*
O=c1ccc(S(=O)(=O)N2CCCC2)cn1Cc1ccc(F)cc1 | -3.3% | 25.5% | . | 3.55µM* | -1.8% | 0.0%
Cc1nonc1NC(=O)CSc1nc2ccccc2[nH]1 | -7.8% | 21.9% | 7.7% | -31.1% | -15.2% | -7.6%
CC1=C(c2ccc(Cl)cc2)[N+](=O)C(C)(C)N1[O-] | 11.9µM* | -10.7% | -4.4% | 50.1µM* | -2.4% | -25.6%
Cc1cc(C)c(/C=C(\C#N)C(N)=S)c(C)c1 | -6.2% | 1.1% | 2.0% | 44.7µM* | 1.5% | -31.7%
CC1Cc2ccccc2N1S(=O)(=O)c1nnc(NC(=O)c2ccccc2Br)s1 (stereo not given) | . | 26.3% | . | -33.2%[59 µM] | -29.6% | -34.2%
CC(=O)c1cccc(-n2nnnc2SCC(=O)Nc2cc(C)on2)c1 | ? | 54.1% | 1.2% | -4.6% | -15.2% | -3.5%
O=C(c1nn2c(C(F)(F)F)cc(-c3ccc(F)cc3)nc2c1Cl)N1CCOCC1 | 26.7µM* | -13.7% | -3.3% | 42.2%[59 µM] | . | -19.9%[11.4 µM]
O=C(Nc1ccc2c(c1)OCCO2)c1ccccc1F | 2.99µM* | -3.3% | -11.2% | 25.5%[59 µM] | 10.1% | -26.7%[11.4 µM]
O=C(NCCc1ccccc1)c1ccc(-c2ccccc2Cl)o1 | -15.6% | 8.9% | 6.2% | 44.7µM* | -13.7% | 25.0%
CCOC(=O)C1=C(O)c2ccccc2C(=O)/C1=C\c1ccc(C)cc1 | 0.67µM* | 35.5µM* | 11.2µM* | 2.51µM* | 20µM* | 39.8µM*
COc1cccc(OC)c1CNC(=O)C1CCC(=O)N(CC2CCCCC2)C1 (stereo not given) | -4.4% | 25.6% | 8.4% | 18.7% | -15.5% | -16.5%
CCOC(=O)C1CCCCN1Cc1ccccc1C(F)(F)F (stereo not given) | -5.5% | ? | ? | 49.7%[59 µM] | 7.3% | 4.47µM*
C=Cc1ccc(N=Cc2c(O)ccc3ccccc23)cc1 | -10.7% | 59.5% | -15.5% | 1.58µM* | 6.2% | ?
O=C(CSCc1cnn(-c2ccccc2)c1-n1cccc1)NCc1ccccc1F | . | 31.0% | . | -35.2%[59 µM] | -17.7% | -7.3%
CC(C)c1ccc(/C=N\NC(=O)c2ccc(Cn3cccn3)o2)cc1 | -3.4% | 12.3% | 8.3% | -0.8% | -19.8% | -7.5%
Cc1ccc(C)c(NC(=O)c2ccccc2O)c1 | 3.36µM* | -11.8% | 3.5% | 16.8%[59 µM] | 3.8% | ?
CC(=O)Nc1ccc(S(=O)(=O)N2CCC(N3CCCC3)CC2)cc1 | 0.4% | ? | -4.3% | 50.1µM* | ? | 3.55µM*
Cc1ccc(S(=O)(=O)N(C)c2nc3ccccc3[nH]c2=S)cc1 | 10.6µM* | 35.2% | ? | -132.8%[59 µM] | ? | -8.1%[11.4 µM]
Cn1sccc1=O | 15µM* | 42.4% | . | 1.78µM* | -10.6% | -20.0%
SMILES | PLK1 PBD block | HP1b binding inh | Sfp inh | G9a block | BAZ2B inh | JMJD2A Tudor
CN1C(=O)C(Cl)(Cl)C(=O)c2ccccc21 | 11.9µM* | -13.8% | 2.51µM* | 1µM* | 39.8µM* | 28.2µM*
COc1ccc(S(=O)(=O)N2CCC(C(=O)N3CCc4ccccc4C3)CC2)cc1 | -0.7% | 29.9% | -17.7% | -0.7% | -6.1% | -7.7%
CCCCNc1cc(C)nc(NCc2ccccc2)n1 | -11.3% | -4.1% | -15.0% | -17.2% | -23.9% | ?
O=C(NNc1ccc(Cl)cc1)c1sccc1Cl | 26.7µM* | 11.6% | -10.5% | . | ? | ?
O=c1c2ccccc2nc2sc(Nc3cccc(C(F)(F)F)c3)nn12 | . | 52.2% | . | -4.2%[59 µM] | -0.8% | -6.3%
O=C(O)c1ccccc1NC(=O)C1CCCO1 (stereo not given) | -3.8% | 13.4% | 9.0% | -25.5%[59 µM] | -19.7% | -8.0%
COC(=O)CN1C2(C#N)CCCCC2CC2CCCCC21C#N (stereo not given) | -4.8% | 42.6% | -4.7% | 47.3%[59 µM] | 5.7% | -18.4%
CCCCc1nc(N2CCN(C(=O)c3ccco3)CC2)c(C#N)c2c1CCCC2 | -19.9% | 11.9% | 44.7µM* | -10.5% | ? | -13.0%
CC(Oc1cccc(Cl)c1)C(=O)Nc1ccc(N2CCOCC2)cc1N1CCOCC1 (stereo not given) | 4.4% | -11.6% | . | -10.9%[2.33 µM] | ? | ?
Cc1cc(C)cc(Cn2ncc3c4sc(C)cc4n(C)c3c2=O)c1 | . | . | . | . | . | -27.4%
CC(Sc1nc(-c2ccc(F)cc2)cs1)C(=O)Nc1ccc(Cl)cn1 (stereo not given) | -6.6% | 16.2% | -2.1% | 6.3%[59 µM] | 3.3% | -3.8%
c1ccc2c(c1)OCC(c1nnc3sc(-c4cnccn4)nn13)O2 (stereo not given) | 28.2µM* | -25.3% | 20µM* | 7.94µM* | 4.9% | -26.3%
Cc1ccc(/C=N/N2CCN(c3ccccn3)CC2)o1 | 1.9% | 47.2% | 3.8% | -46.7% | -26.9% | -17.6%
CC(=O)NC(=S)NNC(=O)COc1ccc(Br)cc1 | 26.7µM* | 0.4% | -51.5% | 1.78µM* | 9.3% | 25.1µM*
C=CCCCCCCCCCCCC(O)CC(O)CO (stereo not given) (tested in a mixture with another compound) | . | . | 16.9% | -38.8%[2.33 µM] | . | .
COC(=O)c1ccccc1NC(=O)CSc1nnnn1CC(=O)O | -7.9% | 9.2% | 7.2% | 7.1% | -4.1% | -12.7%
CN(C)c1ccc(/C=N/Nc2cccc(C(=O)O)c2)cc1 | 2.6% | 31.4% | -29.9% | 7.94µM* | ? | ?
CC(C)(C)CN1CCNC(=O)C1CC(=O)N1CCN(c2ccccc2)CC1 (stereo not given) | -6.5% | 27.9% | -27.9% | 56.2µM* | -20.0% | -21.5%
Cc1ccc(CNC(=O)C(=O)NCCC2=CCCCC2)cc1 | 3.6% | 38.2% | 21.6% | -12.1%[59 µM] | -2.1% | -12.4%
